In PubChem BioAssay AID1852 (Sanford-Burnham Center for Chemical Genomics, 2009) one finds inhibition data, which are given here for 89 compounds.

What is called inhibition is the change of the read-out against control, counted positive when it falls.

Screen size: about 2,500 compounds; about 1,100 (44%) were called active. The set was probably picked from earlier hits. The list shows a part of the results. A number with no mark means an inactive call.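 The calls were made as follows: active = inhibition above 50% at 4 µM in the single-point screen; inactive = inhibition of 50% or less.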

The test in a line: blockers of TNF-a NF-kB luciferase induction – cell-based, HEK293T NF-kB-Luc, luminescence, selectivity assay for NOD1/NOD2 signaling inhibitor project, primary screen (AID 1852). Conditions: TNF-a induced, 14 h, at 4 µM, hits give high values.
`COC(=O)c1ccccc1OCCCOc1ccc(C)cc1OC`: the inhibition is -116%.
On to `O=C(OCC(=O)N1CCOCC1)c1ccccc1Br`, for which the inhibition was 0.9%.
As for `COc1cccc(-c2nc(CS(=O)(=O)CC(=O)NCCc3ccccc3)c(C)o2)c1`, the inhibition is 11.1%.
As for `O=c1cc(C(F)(F)F)nc(SCc2cccc3ccccc23)[nH]1`, the inhibition was 61.3% (active).
On to `COc1ccc2c(c1OC)C(=O)OC2Nc1nc(-c2ccccc2)cs1` (centres undefined), for which the inhibition was 62.2% (active).
In the case of `C[C@@H](C(=O)NCCc1ccccc1)N1C(=O)N2CCc3c([nH]c4ccccc34)[C@@]2(C)C1=O` it was 38.1%; in that of `COc1ccccc1N(C)S(=O)(=O)c1ccc(C(=O)Nc2ccc(N3CCOCC3)cc2)cc1`, 35.4%; in that of `C=CC[n+]1c(-c2ccc(C)cc2)csc1Nc1ccc(NC(C)=O)cc1`, 99.4% (active).
Turning to `COc1cc(C)ccc1OCCCOc1ccccc1Cl`, the inhibition is 90.6% (active).
In the case of `O=C(NC(=S)N1CCN(c2ccc(Cl)cc2[N+](=O)[O-])CC1)c1cccs1` it was 53.9% (active); in that of `COc1ccc(NC(=O)CN2CCc3ccccc3C2)c([N+](=O)[O-])c1`, -10.5%; in that of `Cc1conc1NC(c1cccs1)c1ccc2cccnc2c1O` (centres undefined), 14.1%.
As for `CC(C)c1ccc(-c2nc3ccccc3s2)cc1`, the inhibition was 14.5%.
In the case of `CCC(C)Cn1c(C)nc2ccccc21` (centres undefined) it was 28%; in that of `CC1CCCCN1c1ncnc(N)c1[N+](=O)[O-]` (centres undefined), 59.2% (active).
On to `Cc1ccccc1OCc1nc2ccccc2c(=O)n1/N=C/c1cn[nH]c1-c1ccc(Br)cc1`, for which the inhibition was 3.5%.
In the case of `COc1cccc(-c2nnc3n2N=C(C(C)(C)C)CS3)c1` it was 96.3% (active); in that of `CC(=O)N1CCCc2cc(S(=O)(=O)N3CCCC(C(=O)N4CCN(c5cccc(Cl)c5)CC4)C3)ccc21` (centres undefined), 57.4% (active).
In the case of `Cc1ccc(NC(=O)Nc2cccc([N+](=O)[O-])c2)cc1F` it was -50.5%; in that of `Cc1cc(Br)ccc1NC(=O)CNC(=O)Cn1ncc(Cl)c(Cl)c1=O`, 94.4% (active); in that of `CCN1/C(=C/c2ccc3cc(C)ccc3[n+]2CC)Sc2cc(C)ccc21`, 48.9%.
Turning to `CC1CCN(Cc2c(C(=O)N/N=C/c3cc(Br)ccc3O)nnn2-c2nonc2N)CC1`, the inhibition was 95.1% (active).
Take `COc1ccc(S(=O)(=O)Nc2ccc(OCC(=O)O)cc2)c2ccccc12`: the inhibition was -2.2%.
Regarding `C/C(=N\NC(=O)c1ccc(Cl)c(Cl)c1)c1ccccn1`, the inhibition is 102% (active).
In the case of `Nc1[nH]nc2ncc3cc4ccccc4nc3c12`, the inhibition was 36.8%.
In the case of `CC1CN(CCCCOc2ccc(Cl)c3ccccc23)CC(C)O1` (centres undefined) it was 8.2%; in that of `CCOC(=O)N1CCN(C(=O)c2ccc3c(c2)N(C)C(=O)/C(=C\c2ccc(OCC)c(OC)c2)S3)CC1`, 21.6%; in that of `CCN(CC)c1ccc(/C=C/c2cccc[n+]2C)c(OC)c1`, 66.8% (active).
As for `Cn1c(=O)c(C(=O)CCl)c(N)n(Cc2ccccc2)c1=O`, the inhibition was 72.4% (active).
Next, `O=c1c(Br)c(Br)cnn1-c1ccccc1`: 90.8% (active).
As for `CC[n+]1ccc(/C=C/c2ccc(N(C)C)cc2)c2ccccc21`, the inhibition is 62.5% (active).
As for `CC1CC(C)CN(C(=O)/C=C/c2ccc([N+](=O)[O-])s2)C1` (centres undefined), the inhibition was 60.4% (active).
Turning to `CC(C)n1c(CN(C)Cc2ccccc2)nc2c1c(=O)n(C)c(=O)n2C`, the inhibition was 38.7%.
In the case of `Cc1c(C#N)c(NC(=O)CCl)n(Cc2cccs2)c1C`, the inhibition is 101% (active).
With `O=C(CCCN1C(=O)/C(=C/c2ccccc2Cl)SC1=S)NNC(=O)c1ccc(Cl)cc1`, the inhibition is 76.9% (active).
Turning to `Cc1cccc(NC(=O)/C=C/c2ccc([N+](=O)[O-])s2)c1`, the inhibition was 57.7% (active).
Take `O=C(O)CCSc1nnc(-c2ccc3c(c2)OCO3)o1`: the inhibition was 64.7% (active).
Next, `O=C(CCCN1C(=O)/C(=C/c2ccccc2Cl)SC1=S)NNC(=O)c1ccccc1`: -19.2%.
For `O=C(Nc1ccc(F)cc1)Nc1ccc(N2CCCC2)c(S(=O)(=O)Nc2ccccc2Cl)c1`, the inhibition was 35.1%.
`Cc1ccc(-c2csc(NC(=O)C3=NN(c4ccccc4)C(=O)CC3)n2)cc1`: the inhibition is 38.6%.
In the case of `CCC(=O)NC(c1cccs1)c1cc([N+](=O)[O-])c2cccnc2c1O` (centres undefined) it was 86.2% (active); in that of `CCN1/C(=C\c2ccc3cc(C)ccc3[n+]2CC)Sc2cc(C)c(C)cc21`, 65.4% (active); in that of `COc1ccc(-c2cnc(N)nc2-c2ccc(OC)cc2O)cc1`, 70.5% (active).
On to `Cc1nc2ccccc2c2oc(C(=O)NCC3COc4ccccc4O3)cc12` (centres undefined), for which the inhibition was 39.3%.
Next, `O=C(CCl)Nc1cc(SCC(O)CO)cc([N+](=O)[O-])c1` (centres undefined): 96.6% (active).
As for `COc1ccc(-n2cnc3c(sc4nc(N5CCOCC5)c5c(c43)CCCC5)c2=O)cc1`, the inhibition was 46.4%.
In the case of `COc1ccc2cc3c(N)nn(C(=O)c4ccccc4Cl)c3nc2c1` it was 94.3% (active); in that of `Cc1ccccc1NC1=C/C(=N\S(=O)(=O)c2cccs2)c2ccccc2C1=O`, 108% (active); in that of `COc1ccc(CC(=O)N(Cc2ccccc2)c2ccccc2)cc1S(=O)(=O)N1CCOCC1`, 13.5%.
In the case of `CCCCOC(=O)c1[nH]c2c(c1C)C(=O)CC(c1cc(OC)c(OC)c(OC)c1)C2` (centres undefined) it was 47.1%; in that of `Oc1[nH]c2ccccc2c1N=NC(=S)N1CCOCC1`, 94.8% (active).
In the case of `Cc1ccc(-n2c(O)c(/C=C3/C(c4ccccc4)=Nc4ccccc43)c(=O)[nH]c2=O)cc1`, the inhibition is 28.1%.
In the case of `COc1ccc(-c2csc3nc(-c4ccccc4OC)oc(=O)c23)cc1` it was 12.5%.
In the case of `CCOC(=O)c1c(NC(=O)CSc2ncn[nH]2)sc(C)c1C` it was 37.2%; in that of `O=C(CNC(=O)OCc1ccccc1)Oc1cc2oc(=O)cc(-c3ccccc3)c2cc1Cl`, 83.1% (active); in that of `CCOC(=O)C1=C(Cc2ccc(Cl)cc2)C(=O)c2ccccc2C1=O`, 7.7%.
In the case of `COc1ccc(-n2c(Cc3cccn3C)nnc2SCC(=O)Nc2cccc(F)c2)cc1` it was 59.1% (active); in that of `O=C(COc1ccc2c(-c3ccccc3)cc(=O)oc2c1)Nc1ccc(CCO)cc1`, 44.2%.
With `COc1cccc(N(C(=O)CCl)C(C(=O)NCCc2ccccc2)c2cccs2)c1` (centres undefined), the inhibition is 81.5% (active).
For `COc1cc(CNc2ccc3[nH]c(=O)[nH]c3c2)ccc1OCc1ccccc1Cl`, the inhibition is 31.1%.
Regarding `C=CCn1c(O)c(N=NC(=S)Nc2ccccc2F)c2ccccc21`, the inhibition is 100% (active).
In the case of `COc1ccc(CCNc2ncnc3sccc23)cc1OC` it was 60.1% (active); in that of `Cc1ccc(Oc2c(C(N)=O)cc([N+](=O)[O-])cc2[N+](=O)[O-])cc1`, -11.8%.
As for `Nc1ccc2c(c1)C(=O)C(=O)c1ccccc1-2`, the inhibition is 97.6% (active).
Consider `Fc1ccc(NC(=S)Nc2nccs2)cc1`, for which the inhibition is 73.6% (active).
In the case of `Cc1nc(N2CCC(C(N)=O)CC2)c2c(-c3cccs3)csc2n1` it was 57.4% (active).
With `CCCOC(=O)c1[nH]c2c(c1C)C(=O)CC(c1cc(OC)c(OC)c(OC)c1)C2` (centres undefined), the inhibition is 40.2%.
Turning to `O=C(Nc1ccc(S(=O)(=O)N2CCCC2)cc1)c1ccc(Br)o1`, the inhibition is 6%.
In the case of `O=C(Cn1ncc(Cl)c(Cl)c1=O)N1CCc2ccccc21` it was 73% (active); in that of `Cc1c(C#N)c(NC(=O)CCl)n(Cc2ccccc2)c1C`, 95.9% (active); in that of `CCSCCc1nnc(NC(=O)Nc2cccc(C(F)(F)F)c2)s1`, 7.5%.
In the case of `COc1ccc(CNC(=O)c2ccc3ccccc3n2)cc1OC`, the inhibition is 38%.
In the case of `O=S(=O)(Nc1nc2ccccc2nc1Nc1ccc(N2CCOCC2)cc1)c1cc(Cl)ccc1Cl` it was 77% (active).
In the case of `Cc1ccccc1N=Nc1ccc(O)c2ncccc12` it was 105% (active).
On to `CCOc1ccccc1-n1c(SCC(=O)Nc2ccccc2C(=O)O)nc2ccccc2c1=O`, for which the inhibition was -2.7%.
`COc1ccc(NS(=O)(=O)c2ccc(NC(=O)c3ccc(CN4CCOCC4)cc3)cc2)cc1`: the inhibition is 37.6%.
Take `O=C(COC(=O)c1ccccc1C(=O)c1ccc(Cl)c([N+](=O)[O-])c1)NC1CC1`: the inhibition is 73.1% (active).
As to `C[C@@H](C(=O)NCc1ccccn1)[C@H]1C[C@]1(C)[C@H](NC(=O)OCc1ccccc1)c1ccccc1`, the inhibition was -9%.
Next, `NC(=O)c1ccc(N2CCN(S(=O)(=O)c3ccccc3)CC2)c([N+](=O)[O-])c1`: 5.1%; `COc1ccc(C(=O)N/N=C(\c2ccccc2)c2ccccn2)cc1`: 46.3%.
Take `N#CC(c1ccccc1)c1ccc2c(C(F)(F)F)cc(C(F)(F)F)nc2n1` (centres undefined): the inhibition was 20.4%.
Regarding `COc1cccc2sc(N(CCCN(C)C)C(=O)CCS(=O)(=O)c3ccccc3)nc12`, the inhibition is 44.2%.
In the case of `Cc1ccc(Nc2cc(C)nn2-c2nc(C)cc(=O)[nH]2)cc1`, the inhibition was 107% (active).
Next, `Cc1cc(C)n(Cc2ccc(NC(=O)c3ccc(COc4ccccc4Br)cc3)cc2)n1`: 46.2%; `O=C(Nc1ccc(Oc2cccnc2)cc1)C1CCN(Cc2cc(Cl)ccc2O)CC1`: 47.8%; `O=C(Nc1ccc(Oc2cccc(C(F)(F)F)c2)nc1)c1cccs1`: 49.2%.
In the case of `O=C(NCc1cccnc1)/C(=C\c1ccc(-c2cccc(Cl)c2)o1)S(=O)(=O)c1ccccc1` it was 91.5% (active).
In the case of `Cc1ccc(-n2c(-c3ccc(Br)cc3)c[n+]3c2CCc2ccc4cccnc4c2-3)cc1` it was 85% (active); in that of `CCOC(=O)C1=C(Cc2ccc(F)cc2)C(=O)c2ccccc2C1=O`, 90.8% (active).
